Results on 13 compounds are retold here after PubChem BioAssay.

Calls of active or inactive are those of the source.

The target in one assay is Albumin (Bos taurus) (UniProt P02769). Kind of assay: bovine serum albumin binders on microarray, profiling panel, artefact control for SMM control protein annotation, biochemical, small-molecule microarray, Alexa647 label, 635/667 nm fluorescence (AID 1118).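 Further: score merges 667 nm emission intensity and signal-to-noise per printed compound spot.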 To be noted: BSA-A647 binding, fluorescence 635 nm, higher = more signal.
Assay [1] is described as follows: small-molecule microarray binders of probe aXIP, primary screen, biochemical, NeuroSMM set, 635/667 nm fluorescence (AID 1119).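 Further: probe is the protein aXip251-270 applied at 1 µg/mL to compound-printed slides; binding of probe to printed compounds measured as 667 nm fluorescence plus signal to noise.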 To be noted: higher = more signal, called active from +8 up or from −8 down.
Assay [2] in a line: small-molecule binders of probe aNOTCH3, primary screen, biochemical, small-molecule microarray, 635/667 nm fluorescence (AID 1120).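 Further: probe is a biotin-tagged antibody raised against NOTCH3 rather than NOTCH3 protein; score merges spot fluorescence near 667 nm with spot signal to noise.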 The note with it: higher = more signal.
A short description of assay [3]: small-molecule binders of probe aNOTCH2, primary screen, biochemical, small-molecule microarray, 635/667 nm fluorescence (AID 1121).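 Further: score merges feature fluorescence read at 667 nm with its signal to noise.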 To be noted: higher = more signal.
For assay [4], the target named is Carbonic anhydrase 2 (Homo sapiens) (UniProt P00918). In words: CAII small-molecule binders, profiling panel, biochemical, small-molecule microarray, Alexa647-labelled CAII (AID 1122). To be noted: CAII-A647 binding fluorescence, higher = more signal.
The nature of assay [5]: COS7 lysate on small-molecule microarray, probe aHis, 635 nm (AID 1123).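 Further: z-score combines 667nm fluorescence intensity with signal-to-noise per printed compound spot.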 To be noted: COS7 cell lysate, fluorescence, higher = more signal.
Assay [6] is described as follows: compound binding in COS7 lysate, probe aLAP1, primary screen, cell lysate, small-molecule microarray (AID 1124).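 Further: lysate comes from COS7 cells expressing LAP1 and is applied at 0.3 µg/mL; score merges spot fluorescence near 667 nm with signal-to-noise over triplicate slides.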 To be noted: probe aLAP1, fluorescence, higher = more signal.
For a further assay, the system named is Sam68 (KHDRBS1). Kind of assay: Sam68 small-molecule binders, primary screen, biochemical, small-molecule microarray, 635 nm fluorescence (AID 1125).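 Further: score merges 667 nm channel intensity with signal to noise over triplicate slides.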 The note with it: small-molecule microarray binding, higher = more signal.
For assay [7], the system named is Chordin-like protein 2 (CHRDL2). In words: CHRDL2 small-molecule binders, primary screen, biochemical, small-molecule microarray, 635 nm fluorescence (AID 1126).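 Further: printed compound slides probed with Chrdl2 protein at 4 µg/mL for 1 h at 4 C; score merges 667 nm emission intensity with signal to noise over three replicate slides.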 To be noted: small-molecule microarray binding, fluorescence 635 nm; higher = more signal.
Assay [8] deals with Concanavalin-A (Canavalia ensiformis) (UniProt P02866). In words: ConA small-molecule binders, primary screen, artefact control for SMM control protein annotation, biochemical, small-molecule microarray, Alexa647 label, 635 nm (AID 1127).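 Further: z combines 667 nm emission intensity with signal-to-noise across three replicate slides.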 The note with it: ConA-A647 binding fluorescence, higher = more signal.
Concanavalin-A (Canavalia ensiformis), sequence (P02866 whole entry, looked up): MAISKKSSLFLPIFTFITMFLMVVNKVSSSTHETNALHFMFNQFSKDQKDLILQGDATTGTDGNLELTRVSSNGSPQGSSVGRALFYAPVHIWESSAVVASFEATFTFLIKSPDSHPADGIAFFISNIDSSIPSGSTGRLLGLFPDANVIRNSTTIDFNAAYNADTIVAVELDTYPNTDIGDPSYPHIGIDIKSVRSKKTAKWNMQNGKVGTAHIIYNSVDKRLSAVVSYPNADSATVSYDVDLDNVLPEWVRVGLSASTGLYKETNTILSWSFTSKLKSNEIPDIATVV

Albumin (Bos taurus), sequence (P02769 whole entry, looked up): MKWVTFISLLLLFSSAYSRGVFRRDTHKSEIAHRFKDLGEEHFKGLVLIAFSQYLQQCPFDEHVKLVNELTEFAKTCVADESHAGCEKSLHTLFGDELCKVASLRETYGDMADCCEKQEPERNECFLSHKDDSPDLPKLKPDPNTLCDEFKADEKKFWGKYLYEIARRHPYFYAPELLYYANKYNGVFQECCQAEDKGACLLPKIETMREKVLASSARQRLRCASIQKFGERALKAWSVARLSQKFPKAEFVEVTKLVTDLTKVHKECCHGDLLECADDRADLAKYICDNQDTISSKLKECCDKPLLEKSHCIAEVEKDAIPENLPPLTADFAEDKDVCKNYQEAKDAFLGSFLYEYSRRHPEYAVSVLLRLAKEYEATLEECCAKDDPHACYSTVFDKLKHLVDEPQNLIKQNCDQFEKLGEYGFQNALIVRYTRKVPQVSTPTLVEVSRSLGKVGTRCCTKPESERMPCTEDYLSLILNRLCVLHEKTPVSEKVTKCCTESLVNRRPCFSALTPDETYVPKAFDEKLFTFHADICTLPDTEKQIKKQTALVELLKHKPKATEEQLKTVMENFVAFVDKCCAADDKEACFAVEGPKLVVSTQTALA

With `C[N+](C)(C)CCCC[C@@H]1NC(=O)[C@@H]2C[C@H](C(=O)NCCCCCN)[C@H](c3cccc(OCCO)c3)N2C1=O`, the composite z-score in the assay with Albumin (Bos taurus) was 0.924; in assay [2], -0.0744; in assay [3], 0.0292; in assay [4], 0.832; in assay [5], 2.08; in assay [6], -0.207. The results for the composite z-score (in the assay on Sam68 (KHDRBS1); in assay [7]; in assay [8]) were 1.32, -0.633 and 0.929, respectively. Moreover, the composite Z-score in [1] is 0.0926 (inactive).
Turning to `CC(C)(C)OC(=O)CC[C@@]12N=C(c3ccc(OCCCO)cc3)O[C@@H]1c1ccccc1N(CCS(=O)(=O)c1ccccc1)C2=O`, the composite z-score with Albumin (Bos taurus) is -0.458; in assay [2], 0.106; in assay [3], -0.179; in [4], 0.73; in [5] it was 1.59; in assay [6], 0.184. Besides, the composite z-score with Sam68 (KHDRBS1) came out at 0.461; in assay [7], 0.623; in assay [8], 1.14. Also, the composite Z-score in assay [1] is 0.733 (inactive).
As to `CCOC(=O)C[C@H]1[C@H](OC(=O)c2ccc(C(=O)c3ccccc3)cc2)[C@@H](NC(=O)c2ccc(-c3ccccc3)cc2)c2cc(OCCCO)ccc2N1C(=O)c1ccccc1`, the composite z-score with Albumin (Bos taurus) is 0.0256; in [2], -0.0411; in assay [3] it was -0.11; in assay [4] it was 0.0733; in [5], 1.31; in assay [6] it was 0.032. The composite z-score was found to be 1.31 with Sam68 (KHDRBS1), 0.303 in assay [7] and 0.989 in [8]. For the same compound, the composite Z-score in [1] is 2.04 (inactive).
For the compound `COc1ccc([Si](C)(C)[C@H]2[C@H](CCn3cc([C@H](O)c4ccccc4)nn3)O[C@@]3(C(=O)N(Cc4cccc(N5CCOC5=O)c4)c4ccccc43)[C@@H]2C)cc1`, the composite z-score with Albumin (Bos taurus) was -0.0478; in assay [2], -0.0068; in assay [3], -0.301; in [4] it was 0.0191; in [5], 0.178; in assay [6], -0.49. For the same compound, the composite z-score was 1.07 in the assay with Sam68 (KHDRBS1), 0.528 in assay [7] and 0.958 in [8]. The composite Z-score in [1] was -0.01 (inactive).
Turning to `Cc1ccc(S[C@]2(C(=O)NCCN3CCOCC3)CC(=O)N(Cc3ccccc3)[C@@H]2c2ccc(CO)cc2I)cc1`, the composite z-score was 0.285 with Albumin (Bos taurus); -0.165 in assay [2]; -0.14 in assay [3]; 0.667 in [4]; 1.43 in [5]; 0.202 in assay [6]. Further, the composite z-score with Sam68 (KHDRBS1) was -0.388; in assay [7], -1.59; in assay [8], -0.112. Further, the composite Z-score in assay [1] was 0.994 (inactive).
On to `C=CC[C@]1(C(=O)N2CCCCC2)N=C(c2ccc(OCCCO)cc2)O[C@H]1c1ccccc1`, for which the composite z-score worked out at 0.579 with Albumin (Bos taurus); 0.748 in [2]; 0.429 in assay [3]; 0.63 in assay [4]; 2.04 in [5]; 0.488 in assay [6]. Moreover, the composite z-score with Sam68 (KHDRBS1) was 1.31; in assay [7], 0.238; in [8], 0.387. Further, in [1], the composite Z-score was 0.458 (inactive).
`C=C(COC)/C(=C/C[C@@H](OC(C)=O)c1ccc(OCCO)cc1)c1cc(C(=O)OC)ccc1OC`: the composite z-score in the assay with Albumin (Bos taurus) is 0.616; in [2] it was 0.0873; in assay [3] it was -0.118; in [4], 0.591; in assay [5], 0.669; in [6] it was -0.413. The composite z-score in the assay on Sam68 (KHDRBS1) worked out at 1.27; in [7], 0.784; in assay [8] it was 0.699. The composite Z-score in [1] was -0.064 (inactive).
As for `COc1ccc(CCN2C(=O)[C@@]3(c4ccc([N+](=O)[O-])cc4)CC(=O)N(C4CCCCC4)[C@@H]3c3ccc(CO)cc32)cc1`, the composite z-score with Albumin (Bos taurus) was -1.26; in assay [2], -0.0598; in assay [3] it was -0.101; in [4], 0.257; in assay [5] it was 0.622; in assay [6] it was 0.347. Also, the composite z-score in the assay with Sam68 (KHDRBS1) was determined as 0.38; in assay [7] it was 0.693; in [8], 0.587. The composite Z-score in [1] is 0.469 (inactive).
`O=C1O[C@H](c2ccccc2)[C@H](c2ccccc2)N2[C@H]1[C@@H](C(=O)Nc1nc3ccccc3s1)[C@]1(C(=O)Nc3ccc(C#CC4(O)CCCCCC4)cc31)[C@H]2c1ccc(OCCO)cc1`: the composite z-score with Albumin (Bos taurus) is 0.8; in [2], -0.0562; in assay [3], 0.146; in assay [4] it was 0.219; in [5], 1.46; in [6] it was 1.7. The composite z-score with Sam68 (KHDRBS1) worked out at 1.3; in assay [7], 0.508; in assay [8], 1.11. In assay [1], the composite Z-score was 0.905 (inactive).
`O=C(NCC(F)(F)F)[C@@H]1c2ccccc2C(=O)N(C2CCCCC2)[C@H]1c1ccc(CO)cc1`: the composite z-score with Albumin (Bos taurus) is 0.558; in [2] it was -0.0313; in [3], -0.0942; in assay [4], 0.667; in assay [5] it was -0.0286; in assay [6] it was -0.797. Besides, the results for the composite z-score (in the assay with Sam68 (KHDRBS1); in assay [7]; in [8]) were 0.314, -0.615 and 1.11, respectively. Also, the composite Z-score in [1] is 0.35 (inactive).
On to `COc1cc2c(cc1O)C(C1CC1)N(Cc1cc3c(cc1Br)OCO3)CC2` (stereo not given), for which the composite z-score with Albumin (Bos taurus) was 0.137; in assay [2], -0.318; in [3] it was -0.0703; in assay [4] it was 0.593; in [5], 0.478; in [6], 0.283. The values for the composite z-score (in the assay with Sam68 (KHDRBS1); in assay [7]; in assay [8]) were -1.09, -0.14 and -0.207, respectively. In addition, in assay [1], the composite Z-score was -0.431 (inactive).
Regarding `COc1ccc(C(O)C2C=CC3C(=O)N(c4ccccc4)C(=O)C3N2Nc2ccc(C(C)C)cc2)cc1OCc1ccccc1` (stereo not given), the composite z-score came out at 0.895 with Albumin (Bos taurus); 0.307 in assay [2]; 0.194 in [3]; 0.576 in assay [4]; 1.78 in [5]; 0.902 in assay [6]. Besides, the composite z-score is 1.33 with Sam68 (KHDRBS1), -0.443 in assay [7] and 1.12 in assay [8]. In addition, the composite Z-score in assay [1] was 0.868 (inactive).
`COC(=O)c1c(CC[C@@H](CO)NC(=O)N[C@H](Cn2cc(Cc3ccccc3)nn2)C(C)C)oc(C(C)=O)c1C(=O)OC`: the composite z-score with Albumin (Bos taurus) was 0.0007; in assay [2] it was -0.0159; in assay [3] it was -0.202; in assay [4], 0.43; in assay [5] it was 0.889; in assay [6], 0.0096. The composite z-score with Sam68 (KHDRBS1) was 0.709; in [7], 0.0618; in assay [8], 0.321. For the same compound, in [1], the composite Z-score was 0.255 (inactive).
